Screening data (PubChem BioAssay)
FMDV antiviral: foot and mouth disease virus antiviral activity. 1.2% of 410,000 active. FMDV antiviral cell-based qHTS. Potency, µM (titrated, usually from 57.9 µM), inactives show at the highest dose activity change, negative = inhibition, actives largely listed as inhibitors; calls by dose curve; tested in HEK293T cells; also: read-out not given here; nearly all actives have a fitted effect of over 45% in size
Vaccinia Venus: vaccinia inhibition (Venus reporter); Potency, µM (titrated, usually from 36.5 µM), without a hit: top-dose activity change, negative = inhibition, usual class: inhibitors; 0.46% of 330,000 active; Vaccinia virus Venus reporter expression, fluorescence; calls by dose curve; tested in A549 cells; also: nearly all actives have a fitted effect of over 30% in size
MARV entry inh: inhibitors of Marburg virus binding or cell entry; Marburg virus pseudotyped entry inhibition, cell reporter; Potency, µM (highest dose often 37.8 µM), for inactives: at the top dose activity change, negative = inhibition, usual class: inhibitors; 1.8% of 300,000 active; AID 540276; calls by dose curve; tested in HEK293 cells
Sm TGR block: S. mansoni TGR enzyme inhibition | Potency, µM (top dose mostly 114 µM), for inactives: at the highest dose activity change, negative = inhibition, usual class: inhibitors | purified TGR, DTNB reduction, TNB absorbance 405 nm | Q962Y6 | 3% of 360,000 active; active = well fitted inhibition curve with a large enough effect; inconclusive = small, poorly fitted or top-dose-only effect; inactive = no such curve, though single readings can be large or run the other way; also: nearly all actives have a fitted effect of over 60% in size
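TGR 20 nM + NADPH 100 uM (dispensed conc.), cpd preinc 15 min RT; start with NADPH (500 uM addition) then DTNB (15 mM addition). Kinetic TNB absorbance, 405 nm filter. Four-parameter Hill fit across titration.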
LASV entry inh: blocks Lassa virus binding to or entry into cells | Lassa virus pseudotype entry inhibition, cell reporter | Potency, µM (titrated, usually from 37.9 µM), for inactives: top-dose activity change, negative = inhibition, actives largely listed as inhibitors | 1.2% of 300,000 active | AID 540256; calls by dose curve; tested in HEK293 cells; also: nearly all actives have a fitted effect of over 50% in size
Vaccinia mCherry: vaccinia inhibition (mCherry reporter); Potency, µM (titrated, usually from 36.5 µM), for the others: top-dose activity change, negative = inhibition, actives largely listed as inhibitors; 0.63% of 310,000 active; AID 720579; Vaccinia virus mCherry reporter infection, fluorescence; calls by dose curve; tested in A549 cells; also: nearly all actives have a fitted effect of over 35% in size
* hit, by the source's call; [ ] = another dose, or the depositor's remark. Hits are enriched below; roughly 5.4% of the tested compounds scored in any of these assays. % is scaled to controls: 0 for no effect and ±100 for the full control effect; potency is read from the fitted curve at half-maximal effect.

What do the screens show for `Cc1cccc(NC(=O)N2CCC(CN3CCOCC3)CC2)c1C`?
FMDV antiviral: -13%; Vaccinia Venus: 8%; Sm TGR block: 4%; LASV entry inh: 20%[46.1 µM]; Vaccinia mCherry: -13%

Results for O=C(c1ccco1)N1N=C(c2ccc(Br)cc2)CC1(O)C(F)(F)F (stereo unspecified) ?
FMDV antiviral: inconclusive; Vaccinia Venus: -26%; MARV entry inh: 10µM*; Sm TGR block: -5%; LASV entry inh: inconclusive; Vaccinia mCherry: -11%

How did CC(COc1ccccc1)N(CCCl)Cc1ccccc1 (stereo unspecified) do in these assays?
FMDV antiviral: -2%; Vaccinia Venus: inconclusive; MARV entry inh: inconclusive; Sm TGR block: 25µM*; LASV entry inh: inconclusive; Vaccinia mCherry: -2%

Results for CN(CC(=O)NC(=O)NCc1ccccc1)Cc1cccc(Cl)c1Cl ?
FMDV antiviral: 9%; Vaccinia Venus: inconclusive; MARV entry inh: 2%; Sm TGR block: -1%; LASV entry inh: inconclusive; Vaccinia mCherry: 14µM*

What do the screens show for `O=C(CN1C(=O)c2ccccc2C1=O)NCC1CCCO1` (stereo unspecified)?
FMDV antiviral: inconclusive; Vaccinia Venus: -8%; MARV entry inh: 22%; Sm TGR block: -10%; LASV entry inh: 2%

What do the screens show for `CSc1ccc(-c2ccc(C(=O)NCC3CCCO3)c(N3CCC(O)CC3)n2)cc1` (stereo unspecified)?
FMDV antiviral: 46%; Vaccinia Venus: 5%; Vaccinia mCherry: -12%

What do the screens show for `COC(=O)C1=COC(C)C2CN3CCC4(C(=O)Nc5ccccc54)C3CC12` (stereo unspecified)?
FMDV antiviral: 0%; Vaccinia Venus: -1%; Sm TGR block: 4%; Vaccinia mCherry: -4%

What do the screens show for `CCOc1ccc(N2C(=O)CC(N(Cc3ccco3)C(C)=O)C2=O)cc1` (stereo unspecified)?
FMDV antiviral: -4%; Vaccinia Venus: 6%; MARV entry inh: inconclusive; Sm TGR block: 50µM*; LASV entry inh: 0%; Vaccinia mCherry: inactive

What do the screens show for `COc1cc(/C=C2\C(=O)N(c3ccc(NC(C)=O)cc3)N=C2c2ccccc2)ccc1O`?
FMDV antiviral: inconclusive; Sm TGR block: -3%

What do the screens show for `O=C1c2ccccc2C(=O)C1c1ccc2ccccc2n1`?
FMDV antiviral: inconclusive; Vaccinia Venus: -9%; MARV entry inh: inconclusive; Sm TGR block: -4%; LASV entry inh: 5.8µM*; Vaccinia mCherry: 16%

How did CC1CCc2nc3ccccc3c(C(=O)OCC(=O)NC3CCS(=O)(=O)C3)c2C1 (stereo unspecified) do in these assays?
FMDV antiviral: -10%; Vaccinia Venus: -9%; MARV entry inh: -10%[46.1 µM]; Sm TGR block: 12%; LASV entry inh: -9%; Vaccinia mCherry: -17%

How did CCOC(=O)N(CC)c1ccc(C(O)(C(=O)OCC)C(F)(F)F)cc1 (stereo unspecified) do in these assays?
FMDV antiviral: -29%; Vaccinia Venus: -18%; MARV entry inh: -7%; Sm TGR block: 0%; LASV entry inh: 10µM*; Vaccinia mCherry: inactive

Results for COc1ccc(-c2onc(C)c2C)cc1S(=O)(=O)Nc1ccc(OC(F)(F)F)cc1 ?
FMDV antiviral: 24%; Vaccinia Venus: -12%; Sm TGR block: -2%; LASV entry inh: 11%[46.1 µM]; Vaccinia mCherry: 2%

Results for COc1cccc(-c2c(NC(=O)c3ccco3)n(-c3ccc(C)cc3)nc(C)c2=O)c1 ?
FMDV antiviral: 20%; MARV entry inh: inconclusive; Sm TGR block: 79µM*; LASV entry inh: 4%

What do the screens show for `O=C(Nc1ccc(Cl)c(S(=O)(=O)N2CCOCC2)c1)c1ccc(OCC2CCCO2)cc1` (stereo unspecified)?
FMDV antiviral: 7.9µM*; Vaccinia Venus: -11%; MARV entry inh: 2.2µM*; Sm TGR block: -7%; LASV entry inh: inconclusive; Vaccinia mCherry: inactive

Results for CCN1CCCC1CN(Cc1cc2ccc(C)cc2[nH]c1=O)C(=S)Nc1ccccc1OC (stereo unspecified) ?
FMDV antiviral: -15%; Vaccinia Venus: -25%; MARV entry inh: inconclusive; Sm TGR block: -2%; LASV entry inh: -18%; Vaccinia mCherry: -12%

What do the screens show for `CCOc1ccc(/C=N/Nc2ccccc2)cc1`?
FMDV antiviral: 55%; Vaccinia Venus: -14%; Sm TGR block: 25µM*; Vaccinia mCherry: -10%
